In PubChem BioAssay AID1851 (National Center for Advancing Translational Sciences (NCATS), 2009):
Screen size: about 16,000 compounds; about 4,000 (25%) were called active. Another 26% or so got no clear call; they are omitted. These entries were drawn from the full list. Values without a mark were called inactive. The call rests on the fitted dose curve; in most records, active means well fitted curve in the direction sought with a large enough effect; inconclusive means small, poorly fitted or top-dose-only effect, or effect the other way; inactive means no such curve, though single readings can be large or run the other way.

Molecular target: Cytochrome P450 2C9 (Homo sapiens) (UniProt P11712)
Test: Cytochrome panel assay with activity outcomes
Details: recombinant CYP, pro-luciferin dealkylation, luminescence, p450-cyp2c9; series mostly up to 57.1 µM
Experimental: The P450 gene superfamily is involved in the metabolism and clearance of xenobiotics. This assay used various human CYP P450 isozymes to measure the dealkylation of various pro-luciferin substrates to luciferin. The luciferin is then measured by luminescence after the addition of a luciferase detection reagent. Pro-luciferin substrate concentration in the assay was equal to its KM for its CYP P450 isozyme. Inhibitors and some substrates limit the production of luciferin, and decrease measured luminescence.
NCGC Assay Protocol Summary:
1, Reagent, 2 uL, Isozyme and Pro-Luciferin
2, Library compounds, 23 nl, 40 uM to 0.24 nM dilution series
3, Controls, 23 nl, Isozyme specific inhibitor
4, Reagent, 2 uL, NADPH regeneration solution
5, Incubation time, 60 min, Isozyme specific temperature
6, Reagent, 4ul, Detection reagent
7, Incubation time, 20 min, Isozyme specific temperature
8, Detection, 1 sec, ViewLux luminescent read
The luciferase-based P450-GloTM Screening Systems were obtained from Promega (Madison, WI) for CYP 1A2 (V9770), CYP 2C9 (V9790), CYP2 C19 (V9880), CYP 2D6 (V9890), and CYP 3A4 Luciferin-PPXE (V9910) and were adapted for 1,536-well microplates and an automated protocol. The control compounds furafylline for 1A2 (F124), sulfaphenazole for CYP 2C9 (S0758), ketoconazole for CYP 2C19 (K1003), quinidine for 2D6 (Q3625), and ketoconazole for 3A4 (K1003) were purchased from Sigma Aldrich (St. Louis, MO). Recombinant P450 enzymes were obtained from baculovirus constructs expressed in insect cells (BD/Gentest).
Medium-binding white solid Kalypsys plates used. Mixtures kept on ice. 1A2: 10 nM 1A2, 100 uM Luc-ME, 100 mM KPO4; 2C9: 10 nM 2C9, 100 uM Luc-H, 25 mM KPO4; 2C19: 5 nM 2C19, 10 uM Luc-H EGE, 50 mM KPO4; 2D6: 5 nM 2D6, 30 uM Luc-ME EGE, 100 mM KPO4; 3A4: 10 nM, 25 uM Luc-PPXE. All amounts are reflected in their final concentration, working concentration is 2x.
NADPH regeneration solution: 1.3 mM NADP+, 3.3 mM glucose-6-phosphate, 3.3 mM MgCl2, 0.4 U/mL glucose-6-phosphate dehydrogenase for all isozymes, 200 mM KPO4 for 3A4. Mixture prepared at RT but kept on ice during automated run.
RT incubation in auxilliary plate hotel for 1A2, 2D6, and 3A4; 37C for 2C9 and 2C19.
Keywords: P450, CYP1A2, CYP2C19, CYP2C9, CYP2D6, CYP3A4, Luciferase, MLSMR, MLSCN, NIH Roadmap, qHTS, NCGC
On the % scale 0 is the no-effect control and ±100 the full control effect.

Sequence of Cytochrome P450 2C9 (Homo sapiens) (P11712 whole entry, looked up): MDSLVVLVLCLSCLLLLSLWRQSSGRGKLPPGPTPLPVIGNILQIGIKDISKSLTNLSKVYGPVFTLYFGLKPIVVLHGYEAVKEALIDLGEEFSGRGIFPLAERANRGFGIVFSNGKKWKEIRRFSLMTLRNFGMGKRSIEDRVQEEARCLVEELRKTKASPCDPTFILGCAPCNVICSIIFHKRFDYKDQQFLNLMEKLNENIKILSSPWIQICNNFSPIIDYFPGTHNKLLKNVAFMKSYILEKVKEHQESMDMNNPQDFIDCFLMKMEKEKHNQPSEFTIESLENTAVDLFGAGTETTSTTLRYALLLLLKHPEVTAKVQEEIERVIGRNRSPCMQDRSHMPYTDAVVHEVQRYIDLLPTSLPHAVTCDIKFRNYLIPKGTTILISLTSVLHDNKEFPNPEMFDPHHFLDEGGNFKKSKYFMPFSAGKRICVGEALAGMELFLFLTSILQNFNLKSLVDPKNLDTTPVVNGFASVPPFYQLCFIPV

Compound | AC50 | activity, negative = inhibition
COc1ccc2nc3c(c([Si](C)(C)C(C)(C)C)c2c1)Cn1c-3cccc1=O | 12.6 µM (active) | 
CCCCCCCCCCCCCCCC(=O)C(F)(F)F | inactive | 
CCCCSCc1nc2nc(Cl)c(Cl)nc2[nH]1 | 0.501 µM (active) | 
COc1ccc2nc(SCC(=O)Nc3ccc4c(c3)OCCO4)[nH]c2c1 | 2.24 µM (active) | 
N#Cc1cccc(-c2nc3cnc(N4CCOCC4)nc3n(C[C@H]3CCCO3)c2=O)c1 | inactive | 
CN1CCC2(CC1)CCN(S(=O)(=O)c1ccccc1)CC2 | inactive | 
C=CCN=C1CC(C)(C)CC(=O)/C1=C(\O)c1ccccc1 | inactive | 
CC(NC(=O)c1ccccc1)c1nc2ccccc2n1Cc1ccccc1F (stereo not given) | 5.62 µM (active) | 
COc1ccc(/C=C(/C(=O)Nc2ccccc2C(=O)NC(C)C)c2ccccc2)cc1 | 10 µM (active) | 
[Cu].[O-]/N=C1/C(=[OH+])Nc2ccccc21.[O-]Nc1c(O)[nH]c2ccccc12 |  | -2.92% [at 11.4 µM]
CN1CCN(c2ncc3nc(-c4ccc(Cl)cc4)c(=O)n(Cc4cccs4)c3n2)CC1 | inactive | 
O=S(Cc1ccc(Br)cc1)Cc1nnc(SCc2ccc(Cl)cc2)n1-c1ccccc1 (stereo not given) | 10 µM (active) | 
CC(C)CN(CC#N)CC(C)C |  | 4.39% [at 11.4 µM]
CCn1c2ccccc2c2cnc(N=CN(C)C)c(C#N)c21 | 14.1 µM (active) | 
COC(=O)[C@@]1(Cc2ccc(F)cc2)[C@H]2c3cc(C(=O)N(C)C)n(Cc4c(CO)[nH]cc(C)c4=O)c3C[C@H]2CN1C(=O)c1ccccc1 | 10 µM (active) | 
COc1cc(OC)c(OC)cc1C=NCC1(c2ccccc2)CCCC1 | inactive | 
Cc1cc(NC(=O)C2=C(O)c3ccccc3S(=O)(=O)N2C)no1 | inactive | 
O=C(CSc1nnc(-c2ccco2)n1-c1ccccc1)NCc1ccco1 | inactive | 
CN(C)CCO[C@@H](c1ccc(Cl)cc1)c1ccccn1 | inactive | 
Cc1nc(SCC(=O)Nc2ccc3c(c2)OCCO3)c2oc3ccccc3c2n1 | 2 µM (active) | 
CS(=O)(=O)N1CCC[C@@]2(CCN(C(=O)Nc3ccccc3)C2)C1 | inactive | 
O=C(CSc1nc2ccccc2s1)NNC(=S)Nc1ccc(Br)cc1 | 5.01 µM (active) | 
NC(N)=NC(=O)c1nc(Cl)c(N2CCCCCC2)nc1N | inactive | 
N[C@H](Cc1ccc(Cl)cc1)C(=O)O | inactive | 
Clc1ccc2c(c1)C=Nc1c(NCc3ccccc3)ncnc1O2 | inactive | 

Compound | AC50 | activity, negative = inhibition
O=C(O)[C@H](/C=C\c1ccccc1)c1ccccc1 |  | -17.8% [at 11.4 µM]
Cc1ccccc1OC1C(=O)N(Cc2ccc3c(c2)OCO3)C1c1sccc1C (stereo not given) | 7.94 µM (active) | 
Cc1ccc2nc(SCc3nnc(-c4ccccc4[N+](=O)[O-])o3)c(C#N)cc2c1 | 0.794 µM (active) | 
O=C(c1csnn1)N1CCC2(CC1)CN(Cc1cc(C(F)(F)F)cc(C(F)(F)F)c1)C2 | inactive | 
CC(=O)c1cc2ccccc2oc1=O | inactive | 
CO[C@H]1COC(=O)[C@@H](C)COC(=O)[C@@H](COCc2ccccc2)NC(=O)C/C=C\[C@H]1C |  | 6.52% [at 11.4 µM]
COc1nc(Cl)nc(Cl)c1Cl (tested in a mixture with another compound) |  | -7.53% [at 11.4 µM]
O=c1c(-c2ccccc2)nc2cnc(N3CCNCC3)nc2n1-c1ccccc1 | inactive | 
O=C(Cc1ccc(S(=O)(=O)N2CCOCC2)s1)Nc1nc2c(s1)CCCC2 | 15.8 µM (active) | 
CC(C)(C)CC(C)(C)c1ccc(OCOCCOCCO)c(Cc2cc(C(C)(C)CC(C)(C)C)cc(Cc3cc(C(C)(C)CC(C)(C)C)ccc3OCOCCOCCO)c2OCOCCOCCO)c1 | inactive | 
CN(C)/C(CN1CCN(C=O)CC1)=C1\N=C(c2ccccc2)OC1=O | inactive | 
COC(=O)c1c(-c2ccc3ccccc3c2)csc1NC(=O)Cc1ccc(OC)c(OC)c1 | 0.447 µM (active) | 
O=C(CCN1C(=O)S/C(=C\c2ccccc2)C1=O)Nc1ccc(S(=O)(=O)Nc2nccs2)cc1 | 1.58 µM (active) | 
c1cncc(CNCc2cccnc2)c1 |  | 16% [at 11.4 µM]
N#Cc1ccc(OC(=O)c2ccc(N=C(N)N)cc2)cc1 |  | 12.7% [at 11.4 µM]
CS(=O)(=O)N(CC(=O)Nc1cccc(F)c1)c1cccc([N+](=O)[O-])c1 | 3.55 µM (active) | 
S=C1NC2=C(C(c3ccc(Br)cc3)N1)N1CCC2CC1 (stereo not given) | 22.4 µM (active) | 
O=C1c2ccccc2C(=O)N1C[C@]1(C(=O)O)NCCS1(=O)=O |  | -4.49% [at 11.4 µM]
N[C@H](CCCC(=O)O)C(=O)O | inactive | 
Cc1cc(O)c(C(C)C)cc1NC(=O)Nc1cccc2ccccc12 |  | -7.14% [at 11.4 µM]
O=C(c1ccco1)N(CCC(c1ccccc1)c1ccco1)Cc1ccco1 (stereo not given) | 2.24 µM (active) | 
Cc1cc(C(C)(C)CC(C)(C)C)ccc1OCCOCC[N+](C)(C)Cc1ccccc1 |  | -13.2% [at 25.6 µM]
CC(C)Nc1cc(C(F)(F)F)nc(-c2ccccn2)n1 | inactive | 
Cc1c(N(C)C)c(=O)n(-c2ccccc2)n1C | inactive | 
CCCC(=O)Nc1nc(C(=O)OCC)cs1 | inactive | 
